Source: PubChem BioAssay AID602144 (Vanderbilt Specialized Chemistry Center, 2011)
Values joined by “and” are separate entries in the source; they are usually repeats but may differ in a detail not shown here. Equal entries are not always repeated. Active and inactive are the calls of the source. Rule as the data show it: active = remaining activity below about 50%; inactive = the rest.

Target: Phospholipase D1 (Homo sapiens) (UniProt Q13393)
Assay: cellular phospholipase D1 activity inhibition – Calu-1 cells, single concentration (AID 602144);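 also: tested at 200 nM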
Settings: cellular PLD1 activity, stronger effect = lower value

Sequence of Phospholipase D1 (Homo sapiens) (Q13393 whole entry, looked up): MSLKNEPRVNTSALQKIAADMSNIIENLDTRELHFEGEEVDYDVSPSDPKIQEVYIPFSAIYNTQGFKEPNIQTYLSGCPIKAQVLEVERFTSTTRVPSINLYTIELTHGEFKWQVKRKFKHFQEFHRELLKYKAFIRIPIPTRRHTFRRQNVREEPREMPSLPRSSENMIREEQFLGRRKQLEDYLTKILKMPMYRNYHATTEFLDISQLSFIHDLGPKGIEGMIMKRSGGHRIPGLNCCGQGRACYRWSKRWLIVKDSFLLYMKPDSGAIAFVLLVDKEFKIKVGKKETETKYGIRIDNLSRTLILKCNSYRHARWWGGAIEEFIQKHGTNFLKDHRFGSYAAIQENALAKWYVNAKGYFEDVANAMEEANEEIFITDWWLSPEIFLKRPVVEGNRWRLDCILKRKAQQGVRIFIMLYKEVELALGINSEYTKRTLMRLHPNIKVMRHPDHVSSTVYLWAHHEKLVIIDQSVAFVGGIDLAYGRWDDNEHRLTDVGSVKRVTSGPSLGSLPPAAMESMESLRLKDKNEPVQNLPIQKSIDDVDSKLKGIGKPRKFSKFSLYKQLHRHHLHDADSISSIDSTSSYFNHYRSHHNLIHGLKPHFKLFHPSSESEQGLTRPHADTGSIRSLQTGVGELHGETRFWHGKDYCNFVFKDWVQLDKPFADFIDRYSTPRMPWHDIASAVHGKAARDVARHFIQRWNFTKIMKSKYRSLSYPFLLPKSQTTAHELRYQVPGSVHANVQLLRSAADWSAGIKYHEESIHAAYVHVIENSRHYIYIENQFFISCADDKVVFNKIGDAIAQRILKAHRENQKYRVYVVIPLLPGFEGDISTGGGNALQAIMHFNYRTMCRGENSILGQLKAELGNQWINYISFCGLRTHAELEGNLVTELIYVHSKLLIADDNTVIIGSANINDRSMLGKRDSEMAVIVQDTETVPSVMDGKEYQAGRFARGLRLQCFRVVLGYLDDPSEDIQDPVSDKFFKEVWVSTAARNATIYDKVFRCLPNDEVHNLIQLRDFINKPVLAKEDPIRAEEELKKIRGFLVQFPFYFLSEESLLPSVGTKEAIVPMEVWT
Sequence of Phospholipase D1 (Homo sapiens) (Q13393 whole entry, looked up): as above

SMILES | remaining activity
O=C(NCCN1CCC2(CC1)C(=O)NCN2c1cccc(Br)c1)c1ccc2ccccc2c1 | 76.6% (inactive)
O=C(CCN1CCC2(CC1)C(=O)NCN2c1ccccc1)Nc1ccc(F)c(F)c1 | 125% (inactive)
O=C(NCCN1CCC2(CC1)C(=O)NCN2c1ccc(F)c(F)c1)c1ccc(F)cc1 | 101% (inactive)
O=C(NCCN1CCC2(CC1)C(=O)NCN2c1cccc(F)c1)c1cnc2ccccc2c1 | 79% (inactive)
O=C(NCCN1CCC2(CC1)C(=O)NCN2c1cccc(F)c1)c1cc2cc(F)ccc2[nH]1 | 44% (active)
O=C(NCCN1CCC2(CC1)C(=O)NCN2c1ccccc1)c1ccncn1 | 124% (inactive)
C[C@H](N)CN1CCC2(CC1)C(=O)NCN2c1ccccc1 (tested in a mixture with another compound) | 96.4% (inactive)
O=C(NCCN1CCC2(CC1)C(=O)NCN2c1ccccc1)c1ccc(F)cc1O | 107% (inactive)
O=C(NCCN1CCC2(CC1)C(=O)NCN2c1ccccc1)c1cc2cccnc2s1 | 51.1% (inactive)
O=C(c1cccc(F)c1)N(CCN1CCC2(CC1)C(=O)NCN2c1cccc(F)c1)C(=O)c1cccc(F)c1 | 93.5% (inactive)
C[C@H](CN1CCC2(CC1)C(=O)NCN2c1ccccc1)NC(=O)c1cc2cc(F)ccc2[nH]1 | 2.46% (active)
O=C(NCCN1CCC2(CC1)C(=O)NCN2c1ccc(Cl)cc1)c1cc2ccccc2[nH]1 | 61.5% (inactive)
O=C(NCCN1CCC2(CC1)C(=O)NCN2c1cccc(F)c1)C12CC3CC(CC(C3)C1)C2 | 98.7% (inactive)
O=C(NCCN1CCC2(CC1)C(=O)NCN2c1ccccc1)C1CCc2ccccc2C1 (stereo unspecified) | 103% (inactive) and 104% (inactive)
Cc1ccccc1C(=O)NCCN1CCC2(CC1)C(=O)NCN2c1cccc(F)c1 | 97.2% (inactive)
O=C(NCCN1CCC2(CC1)C(=O)NCN2c1ccccc1)c1ccnnc1 | 104% (inactive)
O=C(c1cnc2ccccc2c1)N1CCC[C@@H]1CN1CCC2(CC1)C(=O)NCN2c1ccccc1 | 107% (inactive)
O=C1NCN(c2ccccc2)C12CCN(CCN1CCCC1)CC2 | 116% (inactive)

SMILES | remaining activity
Cc1cccc(C(=O)N[C@@H](C)CN2CCC3(CC2)C(=O)NCN3c2ccccc2)c1 | 70% (inactive)
O=C(CCc1ccc(F)cc1)NCCN1CCC2(CC1)C(=O)NCN2c1ccccc1 | 69.5% (inactive)
O=C(NCCN1CCC2(CC1)C(=O)NCN2c1ccc(Br)cc1)c1ccc(F)cc1 | 78.5% (inactive)
O=C(NCCN1CCC2(CC1)C(=O)NCN2c1cccc(Cl)c1)c1cnc2ccccc2c1 | 55.4% (inactive)
O=C(NCCN1CCC2(CC1)C(=O)NCN2c1cccc(F)c1)c1ccc2c(c1)C(=O)OC2=O | 102% (inactive)
O=C1c2ccccc2C(=O)N1CCCN1CCC2(CC1)C(=O)NCN2c1ccccc1 | 84.6% (inactive)
O=C(NCCN1CCC2(CC1)C(=O)NCN2c1ccc(F)c(F)c1)c1ccc(Cl)cc1 | 94.9% (inactive)
O=C(NCCN1CCC2(CC1)C(=O)NCN2c1ccc(Cl)cc1)c1ccc2ccccc2c1 | 103% (inactive)
O=C(NCCN1CCC2(CC1)C(=O)NCN2c1ccc(F)c(F)c1)c1cnc2ccccc2c1 | 91.3% (inactive)
O=C(NCCN1CCC2(CC1)C(=O)NCN2c1cccc(Cl)c1)c1cc2cc(F)ccc2[nH]1 | 58% (inactive)
O=C(NCCN1CCC2(CC1)C(=O)NCN2c1cccc(F)c1)C(c1ccccc1)c1ccccc1 | 94.7% (inactive)
CC(C)[C@@H](CN1CCC2(CC1)C(=O)NCN2c1ccccc1)NC(=O)c1ccc(Cl)cc1 | 18% (active)
O=C(c1ccc2ccccc2c1)N1CC(N2CCC(n3c(=O)[nH]c4ccccc43)CC2)C1 | 108% (inactive)
O=C(C1C[C@H]1c1ccccc1)N1CC(N2CCC(n3c(=O)[nH]c4ccccc43)CC2)C1 (stereo partly specified) | 125% (inactive)
O=C(c1ccc(F)c(F)c1)N1CCC[C@@H]1CN1CCC2(CC1)C(=O)NCN2c1ccccc1 | 93.7% (inactive)
O=C(NCCN1CCC2(CC1)C(=O)NCN2c1ccccc1)c1cc(-c2ccccc2)no1 | 97.4% (inactive)
Cc1ccccc1C(=O)N(CCN1CCC2(CC1)C(=O)NCN2c1cccc(F)c1)C(=O)c1ccccc1C | 105% (inactive)
O=C(c1cnc2ccccc2c1)N1CC(N2CCC3(CC2)C(=O)NCN3c2ccccc2)C1 | 106% (inactive)
